Here are results for 100 compounds from article PMC6919601, “Identification of Plasmodium dipeptidyl aminopeptidase allosteric inhibitors by high throughput screening” (PLoS ONE, 2019).

About 230 (0.21%) of roughly 110,000 compounds showed an effect of 50% or more. The full list was thinned out, with strong results kept by preference.
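Also: 30 min substrate incubation versus DMSO and 10 µM JCP410 controls.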

Chain of DPAP1 (Q8IIJ9 whole entry, looked up): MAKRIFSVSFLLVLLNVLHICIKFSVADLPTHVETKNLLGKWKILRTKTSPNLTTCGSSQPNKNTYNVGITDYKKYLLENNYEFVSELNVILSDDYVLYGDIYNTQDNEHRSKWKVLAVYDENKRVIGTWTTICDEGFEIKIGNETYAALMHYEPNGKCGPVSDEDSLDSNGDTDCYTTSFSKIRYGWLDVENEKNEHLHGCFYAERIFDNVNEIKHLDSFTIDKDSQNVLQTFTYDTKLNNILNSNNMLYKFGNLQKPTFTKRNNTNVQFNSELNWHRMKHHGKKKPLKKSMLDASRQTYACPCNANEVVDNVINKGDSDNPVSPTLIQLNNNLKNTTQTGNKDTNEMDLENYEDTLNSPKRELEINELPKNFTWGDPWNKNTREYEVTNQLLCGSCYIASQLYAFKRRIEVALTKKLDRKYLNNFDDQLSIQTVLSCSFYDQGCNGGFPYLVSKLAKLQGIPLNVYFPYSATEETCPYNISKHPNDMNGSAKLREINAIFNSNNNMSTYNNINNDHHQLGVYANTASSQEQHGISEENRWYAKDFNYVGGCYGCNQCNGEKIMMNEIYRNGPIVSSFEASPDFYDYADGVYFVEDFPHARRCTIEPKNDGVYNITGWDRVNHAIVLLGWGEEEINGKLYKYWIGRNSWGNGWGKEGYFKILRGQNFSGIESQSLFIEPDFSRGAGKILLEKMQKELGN

This experiment addresses DPAP1 (Plasmodium falciparum, UniProt Q8IIJ9). Description: primary screen, percent inhibition; read by cleavage of a fluorogenic dipeptide substrate; higher = more effect of the substance. Further details: species or system P. falciparum D10 trophozoite lysates; single well.
Consider `CCc1cc2c(=O)n(-c3ccc(Cl)cc3)c(=S)[nH]c2s1`, for which the “% Inhibition @ 10 uM” value is given as 21.1%.

In the case of `CCc1c(C#N)c(S)nc2c1CCC2`, the “% Inhibition @ 10 uM” value is listed as 88.7%.

Turning to `O=C(NC1CCCCC1)C1CC(c2ccccc2F)=NO1` (stereo not shown), the “% Inhibition @ 10 uM” value was 7.39%.

On to `OC1(c2ccc(Cl)cc2)CCN(Cc2ccc(F)c(F)c2)CC1`, for which the “% Inhibition @ 10 uM” value is on record as -7.42%. For `COc1ccc(C(=O)NCc2nnc(SCC(=O)NC3CCCCC3)o2)cc1` the value was 76.6%; for `c1ccc(CC2CCN(Cc3ccco3)CC2)cc1`, -2.56%; for `CC1C(C#N)=C(SCC(=O)c2ccc(Cl)cc2)N=C2CC(C)(C)CC(O)=C21` (stereo not shown), 45.5%.

For the compound `Cc1cc(-c2ccco2)c(C#N)c(S)n1`, the “% Inhibition @ 10 uM” value was 51.7%. For `Cc1cc(=O)n2nc(N(C)CC(=O)NCc3ccc4c(c3)OCO4)sc2n1` the value was 3%; for `CCOc1cc(CN2CCN(Cc3ccccc3)CC2)ccc1O`, 3.9%.

As for `Nc1c(C(=O)Nc2ccccn2)sc2nc(-c3cccs3)cc(C(F)(F)F)c12`, the “% Inhibition @ 10 uM” value came out at -5.07%. For `COc1cc(C(=O)NCc2cn3cccc(C)c3n2)cc(OC)c1OC`, the “% Inhibition @ 10 uM” value was 3.3%. As for `N#CC1=C(N)SC(N)=C(C#N)C1c1ccco1`, the figure is 51.4%. For `Cc1ccc(S(=O)(=O)Nc2nc3ccccc3nc2N2CCCCC2)cc1` the value was -0.969%. `CC(NC(=O)c1noc2c1COc1ccccc1-2)c1ccc2c(c1)OCCO2` (stereo not shown): the “% Inhibition @ 10 uM” value worked out at 21.3%. As for `CCn1c(C(=O)N2CCC(C(=O)NCCC(C)C)CC2)cc2sccc21`, the figure is 92.1%; as for `Cc1cc(C)c2oc(C(=O)Nc3nnc(CC(C)C)s3)cc(=O)c2c1`, 3.51%; as for `COc1cccc(C2CC(=O)N3CN(Cc4ccco4)CSC3=C2C#N)c1OC` (stereo not shown), 18.7%. As for `Cc1nnc2c(NCc3ccccc3)nc3ccc(C(=O)c4ccccc4)cc3n12`, the figure is 0.454%; as for `N=c1n(CCOc2ccccc2)c2ccccc2n1CCN1CCOCC1`, -6.25%; as for `C/C(CCC1CC(C)OC1=O)=N\NC(N)=S` (stereo not shown), -1.6%. As for `CCn1cc(C(=O)Nc2ccccc2C(C)C)cn1`, the figure is 6.1%. On to `C=C(C)CSc1nc(N)c2c3c(sc2n1)CCC3`, for which the “% Inhibition @ 10 uM” value came out at 4.37%. As for `CC1CCN(C(=O)CCN2C(=O)c3ccccc3C2=O)CC1`, the figure is 2.06%; as for `COc1cc(C2=N/C(=C\c3ccc(SC)cc3)C(=O)O2)cc(OC)c1OC`, -20.1%. As for `Cc1ccccc1OCC(O)CN1CCN(CC(O)COc2ccccc2C)CC1` (stereo not shown), the figure is -0.053%; as for `COC(=O)c1ccc(Oc2nc(C)cc(N)n2)cc1`, -2.87%.

As to `COCCNC(=O)CCN1C(=O)c2ccccc2Sc2ncccc21`, the “% Inhibition @ 10 uM” value is recorded as -2.97%. As for `O=C1c2cccnc2C(=O)N1Cc1ccc(S(=O)(=O)NCCc2ccc(Cl)cc2)s1`, the figure is -3.66%. For `CCC1(C)CC(=O)c2c(ccc3oc(C(=O)NCc4ccco4)c(C)c23)O1` (stereo not shown) the value was -2.17%; for `CN(Cc1cnn(-c2ccccc2)c1)S(=O)(=O)c1ccc(-c2cc(C(F)(F)F)no2)s1`, 1.05%. As for `CC1(C)CC2=NCC(=O)NC2=C(O)C1`, the figure is 59.8%; as for `CCCC(=O)NCCc1nc2ccccc2n1CC(C)C`, 0.121%.

Take `CC1(c2ccccc2)CC(C)(C)N(C(=O)/C=C/c2ccccc2)c2ccccc21` (stereo not shown): the “% Inhibition @ 10 uM” value turned out to be 0.467%. For `CCOC(=O)/C=C(\C)N1N=C2c3cc(OC)ccc3CCC2C1c1ccc(OC)cc1` (stereo not shown) the value was -4.49%; for `NC(=O)c1c(NC(=O)C2CCC2)sc2c1CCCCC2`, 7.35%.

As to `COCCn1c(=N)c(C(=O)NCC2CCCO2)cc2c(=O)n3cc(C)ccc3nc21` (stereo not shown), the “% Inhibition @ 10 uM” value was 94.3%. As to `CCCCSc1nnc2c(n1)[nH]c1ccccc12`, the “% Inhibition @ 10 uM” value worked out at 2.86%. As for `Cc1cc(C)c2c(n1)nn1c(C3CC3)cc(C(F)(F)F)nc21`, the figure is 2.54%; as for `CCOc1ccc(C(=O)CCN(C)CC(=O)O)cc1`, 89.9%. Regarding `Cc1ccc(-c2nn3c(CC#N)nnc3c3ccccc23)cc1`, the “% Inhibition @ 10 uM” value is recorded as 6.38%. For `Cc1cc2nnc(SCC(=O)O)n2c2ccccc12` the value was -2.19%. For `CCOc1ccc(C2CC(=O)N3CN(C4CCCCC4)CSC3=C2C#N)cc1` (stereo not shown) the value was 46.6%. As for `Cc1ccc(CNC(=O)c2cc3c(s2)-c2ccccc2S(=O)(=O)C3)cc1`, the figure is -0.72%; as for `Cc1cc(S(=O)(=O)N(Cc2ccccc2)Cc2ccccc2Cl)ccc1-n1cnnn1`, 58.7%.

As for `O=C(CC1SC(=O)N(Cc2cccc3ccccc23)C1=O)Nc1nccs1` (stereo not shown), the “% Inhibition @ 10 uM” value worked out at -2.82%. Consider `CCCN1C(=O)c2n[nH]c(C)c2C1c1cccnc1` (stereo not shown), for which the “% Inhibition @ 10 uM” value was -4.67%. As for `COc1cccc(C2CC(=O)N3CN(C4CCCCC4)CSC3=C2C#N)c1OC` (stereo not shown), the figure is 21.8%; as for `CCOc1ccccc1C(=O)Nc1ccc(C(C)=O)cc1`, -7.23%; as for `COc1ccc(NC(=O)c2ccc(C)c(Br)c2)cc1`, 2.42%. As to `c1ccc2c(c1)CCN(c1ncnc3c1nnn3Cc1cccc3ccccc13)C2`, the “% Inhibition @ 10 uM” value is -0.0678%. For `CCc1c(O)n(-c2ccccc2)c(=S)[nH]c1=O` the value was 0.526%; for `Cc1nc2c(c(C)c1CCC(=O)N1CCN(C3CCCCC3)CC1)c(=O)n(C)c(=O)n2C`, 52.7%; for `Cc1cccc(NC(=O)CSc2nc(-c3cccs3)cc(C(F)(F)F)c2C#N)n1`, 18.3%. Regarding `CCC1CCCCN1CCCNC(=O)c1cc2cc3cc(OC)ccc3nc2s1` (stereo not shown), the “% Inhibition @ 10 uM” value came out at 1.22%. For `CCOc1ccc(-n2nc3ccc(NC(=O)c4ccc5c(c4)OCCO5)cc3n2)cc1` the value was 17.9%. For `CCC(Oc1ccccc1)C(=O)Nc1ncccc1Cl` (stereo not shown) the value was -3.75%. For `O=C(Nc1ccc(Br)cn1)c1cc2n(n1)C(C(F)(F)F)CC(c1ccccc1)N2` (stereo not shown) the value was 50.4%; for `Cc1nc2ccc(S(=O)(=O)NC(C(=O)NCCc3ccccc3)C(C)C)cc2s1` (stereo not shown), -0.0115%.

As to `Cc1ccc(CNc2nc3ccccc3c3nc(-c4ccncc4)nn23)cc1`, the “% Inhibition @ 10 uM” value is 0.981%.

As to `Cc1nc2c(c(C)c1CCC(=O)N1CCC(C)CC1)c(=O)n(C)c(=O)n2C`, the “% Inhibition @ 10 uM” value is on record as -3.1%. `N#Cc1c(C(F)(F)F)cc(-c2cccs2)nc1SCC(=O)N1CCOCC1`: the “% Inhibition @ 10 uM” value was found to be 72.6%. As for `CCCN(C(=O)c1ccco1)c1nc(-c2cccc(Cl)c2)cs1`, the figure is 11.9%. For `COc1ccc(C(=O)CCNCCC(=O)O)cc1` the value was 30.1%; for `CC(=O)NCCSc1nc(-c2cccs2)cc(-c2ccc(F)cc2)c1C#N`, 5.65%. On to `COc1ccc(C(=O)N2CCC(N3CCCCCC3)CC2)cc1`, for which the “% Inhibition @ 10 uM” value is 1.91%.

As to `Cc1cccc(N2C(=O)C3C4c5ccccc5C(C)(c5ccccc54)C3C2=O)c1` (stereo not shown), the “% Inhibition @ 10 uM” value is listed as 2.6%. As for `COc1cc2c(NCc3ccccc3)cc(O)c(CC(=O)Nc3ccccc3)c2cc1OC`, the figure is 66.3%; as for `CCCOc1ccc(C(=O)CCNC(Cc2c[nH]c3ccccc23)C(=O)O)cc1` (stereo not shown), 81.9%; as for `Cc1cc(C)c(C#N)c(S)n1`, 89.9%. As for `Cc1ccc2[nH]c(SCC(=O)Nc3ccc(Cl)cc3)nc2c1`, the figure is 5.24%; as for `COc1ccc2c(COc3ccc4c(=O)c(-c5ccccc5)coc4c3)cc(=O)oc2c1`, -2.91%; as for `Cc1nc(NC(=O)COc2ccc(C(C)(C)C)cc2)ccc1Br`, -7.81%.

With `COc1ccc(/C=N/n2c(S)nnc2C(F)(F)F)cc1O`, the “% Inhibition @ 10 uM” value is listed as -3.04%. As for `CCCN1CCC(N2CCC(C)CC2)CC1`, the figure is -3.74%; as for `CC1C(C#N)=C(SCc2ccccc2)N=C2CC(C)(C)CC(O)=C21` (stereo not shown), 55.4%; as for `CCn1c2ccccc2c2nnc(S)nc21`, 38%. With `CCOc1ccc(C2CC(=O)N3C(=C2C#N)SCC3(O)c2ccc(OCC)cc2)cc1` (stereo not shown), the “% Inhibition @ 10 uM” value worked out at -0.0235%. For `CC(C)C1Nc2c(C(=O)O)cccc2C2C=CCC21` (stereo not shown) the value was -1.2%. For `CCN(CC)C(=O)Cn1cc(S(=O)(=O)Cc2cc(C)ccc2C)c2ccccc21` the value was 0.292%; for `CCCSc1nc(N)c2c3c(sc2n1)CCCC3`, 10.6%; for `CN1CSC2=C(C#N)C(c3ccccc3Cl)CC(=O)N2C1` (stereo not shown), 56.6%. As for `Cc1ccc(S(=O)(=O)NC(CC(=O)O)c2cccs2)cc1` (stereo not shown), the figure is 3.64%; as for `COC(=O)c1sccc1-n1c(S)c(C#N)c(N)c(C#N)c1=N`, -2.21%. As for `O=C(c1cccnc1)c1conc1C(=O)c1ccc(Br)cc1`, the “% Inhibition @ 10 uM” value is given as 91.9%. For the compound `Cc1nc2ccccc2c2oc(C(=O)NCc3ccc(F)cc3)cc12`, the “% Inhibition @ 10 uM” value was 1.62%. As for `O=C(COc1ccccc1)NC(Cc1c[nH]c2ccccc12)C(=O)O` (stereo not shown), the figure is 10.2%; as for `CSc1nc(C)cc(C(F)(F)F)c1C#N`, 4.97%. For `c1cncc(C(c2c[nH]c3ccccc23)c2c[nH]c3ccccc23)c1` the value was 92.4%. As for `Cc1ccnc(NC(=O)c2ccc(C)c(C)c2)c1`, the figure is 2.64%.

For the compound `O=C1C(Nc2cccc(Br)c2)=C(N2CCCCC2)C(=O)c2ccccc21`, the “% Inhibition @ 10 uM” value was 1.84%. As for `N#C/C(=C\c1c(Oc2ccccc2Cl)nc2ccccn2c1=O)c1nc2ccccc2[nH]1`, the figure is -1.86%. For `Cn1cc(Br)c(C(=O)Nc2sc3c(c2C(N)=O)CCC3)n1` the value was 1.02%. For `N#CC1=C2SCN(CCN3CCOCC3)CN2C(=O)CC1c1ccc(F)cc1` (stereo not shown) the value was 49.5%; for `O=C(O)c1ccccc1NC(=O)C12CC3CC(CC(C3)C1)C2`, -5.44%; for `COc1ccc(CNC(=O)c2cc3c(O)nc4ccc(C)cc4c3s2)cc1`, 1.72%.

Regarding `Cc1nnc(NC(=O)CSc2nnc(CNC(=O)c3cccs3)o2)s1`, the “% Inhibition @ 10 uM” value was -3.39%. As for `NC(=O)c1c(NC(=O)COc2ccc(Cl)cc2)sc2c1CCCCCC2`, the figure is -4.33%; as for `Cn1c2ccccc2c2nc3cc4ccccc4cc3nc21`, -2.54%; as for `Cc1cc(-c2ccco2)c(C#N)c(N)n1`, 1.38%.
